The campaign covered roughly 39,000 compounds. About 3,300 (8.5%) were called active. The entries come from a sample that favours actives as a whole.
Test system: HepG2
Experiment: cytotoxicity call (relative viability < 0.9)
Conditions: 10 µM

| Structure (SMILES) | cytotoxicity call |
| --- | --- |
| Cc1noc(C)c1NC(=O)N(C)C[C@H]1Oc2ccc(NC(=O)Cn3cnnn3)cc2C(=O)N([C@@H](C)CO)C[C@@H]1C | inactive |
| COc1cc(NC(=O)c2cccc(-n3cc(NC(=O)Nc4cccc(C)c4)cn3)c2)cc(OC)c1OC | active |
| C[C@H]1CCCCO[C@H](CN(C)C(=O)Nc2ccc(F)cc2)[C@@H](C)CN([C@@H](C)CO)C(=O)c2cc(NC(=O)C3CCCCC3)ccc2O1 | inactive |
| COc1ccc(NC(=O)Nc2ccc3c(c2)C(=O)N([C@H](C)CO)C[C@H](C)[C@H](CN(C)Cc2ccc4c(c2)OCO4)OCCCC[C@@H](C)O3)cc1 | inactive |
| Cc1noc(C)c1NC(=O)N(C)C[C@H]1OCCCC[C@@H](C)Oc2ccc(NC(=O)Nc3cccc4ccccc34)cc2C(=O)N([C@@H](C)CO)C[C@H]1C | inactive |
| Nc1ncnc2c1ncn2[C@@H]1O[C@H](C[C@@H](N)CC[C@H](N)C(=O)O)[C@@H](O)[C@H]1O | inactive |
| COc1ccc(NC(=O)N2C[C@@H](O)COC[C@H]3O[C@H](CC(=O)NC4Cc5ccccc5C4)CC[C@@H]32)cc1 | inactive |
| C[C@H](CO)N1C[C@H](C)[C@H](CN(C)Cc2ccc(C(=O)Nc3ccccc3N)cc2)Oc2ccc(NC(=O)Nc3ccc(F)cc3)cc2C1=O | inactive |
| C[C@@H]1CN([C@@H](C)CO)S(=O)(=O)c2ccc(C#CC3CC3)cc2O[C@H]1CN(C)C(=O)Cc1ccncc1 | inactive |
| CN(C)CC(=O)N1[C@H](CO)[C@@H](c2ccc(C3=CCCC3)cc2)C12CN(S(=O)(=O)Cc1ccccc1)C2 | inactive |
| C[C@@H]1CCCCO[C@@H](CN(C)Cc2ccc(C(=O)Nc3ccccc3N)cc2)[C@@H](C)CN([C@H](C)CO)C(=O)c2cc(NC(=O)CCC(F)(F)F)ccc2O1 | inactive |
| C[C@@H]1CCCCO[C@H](CN(C)S(=O)(=O)c2ccccc2)[C@@H](C)CN([C@@H](C)CO)C(=O)c2cc(NC(=O)Nc3ccc4c(c3)OCO4)ccc2O1 | inactive |
| C[C@H](CO)N1C[C@H](C)[C@H](CN(C)CC2CCCCC2)OCCCC[C@H](C)Oc2ccc(NC(=O)Nc3ccc(C(F)(F)F)cc3)cc2C1=O | active |
| C[C@@H]1CN([C@H](C)CO)C(=O)c2cc(NC(=O)Cc3ccccc3)ccc2O[C@@H]1CN(C)Cc1ccc(Cl)c(Cl)c1 | inactive |
| CN(C)CC#Cc1ccc([C@@H]2[C@H]3CN(C(=O)c4cccnc4)CC(=O)N3[C@H]2CO)cc1 | inactive |
| CC(C)[Si]1(C(C)C)OCc2cc(-c3ccc(-c4ccc(Cl)c(Cl)c4)o3)nc(-c3ccccc3)c21 | inactive |
| C[C@H](CO)N1C[C@H](C)[C@H](CN(C)C)Oc2ccc(NS(=O)(=O)c3cn(C)cn3)cc2CC1=O | inactive |
| Cc1noc(C)c1NC(=O)N(C)C[C@H]1Oc2c(NS(=O)(=O)c3c(C)noc3C)cccc2C(=O)N([C@@H](C)CO)C[C@H]1C | inactive |
| C[C@H](CO)N1C[C@H](C)[C@@H](CN(C)S(=O)(=O)c2ccc(F)cc2)Oc2c(NC(=O)C3CC3)cccc2C1=O | inactive |
| C=CC[C@H](CC(=O)NCCO)C(=O)N[C@H](COC(=O)[C@@H](CC=C)CC(=O)OC(C)(C)C)c1ccccc1 | inactive |
| C[C@@H]1CN([C@@H](C)CO)C(=O)c2cc(NC(=O)Nc3ccc(C(F)(F)F)cc3)ccc2O[C@H]1CN(C)Cc1ccc(Cl)c(Cl)c1 | inactive |
| COc1cccc(CNC(=O)C[C@@H]2C=C[C@H](NC(=O)C3CCOCC3)[C@@H](CO)O2)c1 | inactive |
| COc1ccc(CN(C)C[C@H]2OCCCC[C@H](C)Oc3ccc(NC(=O)Nc4ccc(OC)cc4)cc3C(=O)N([C@H](C)CO)C[C@@H]2C)cc1 | active |
| C[C@@H]1CCCCO[C@H](CN(C)S(=O)(=O)c2ccc(Cl)cc2)[C@@H](C)CN([C@@H](C)CO)C(=O)c2cc(NC(=O)Cc3ccccc3)ccc2O1 | inactive |

| Structure (SMILES) | cytotoxicity call |
| --- | --- |
| COc1ccc(NC(=O)Nc2ccc3c(c2)CC(=O)N([C@@H](C)CO)C[C@H](C)[C@H](CN(C)C(=O)Nc2ccc(C(F)(F)F)cc2)O3)cc1 | active |
| COc1ccc(CN(C)C[C@H]2OCCCC[C@H](C)Oc3ccc(NC(=O)Nc4ccccc4)cc3C(=O)N([C@H](C)CO)C[C@H]2C)cc1 | inactive |
| C[C@@H]1CN([C@H](C)CO)C(=O)CCCn2cc(nn2)CO[C@@H]1CN(C)S(=O)(=O)c1ccc2c(c1)OCCCO2 | inactive |
| Cl.Cl.OCCN1CCN(CCCN2c3ccccc3Sc3ccc(C(F)(F)F)cc32)CC1 | active |
| C[C@@H]1CN([C@@H](C)CO)C(=O)c2cc(NC(=O)C3CCCCC3)ccc2O[C@@H]1CN(C)Cc1ccc(Oc2ccccc2)cc1 | inactive |
| O=C(N[C@@H](c1ccccc1)c1ccc2ccccc2n1)C1CCN(CCOc2ccc(Cl)cc2)CC1 | inactive |
| CCCSc1ccc2nc(NC(=O)OC)[nH]c2c1 | active |
| C[C@@H]1CCCCO[C@H](CN(C)Cc2ccc(Cl)c(Cl)c2)[C@@H](C)CN([C@@H](C)CO)C(=O)c2cc(NS(=O)(=O)c3ccccc3)ccc2O1 | active |
| C[C@H]1CN([C@@H](C)CO)S(=O)(=O)c2ccc(C#Cc3cccnc3)cc2O[C@H]1CN(C)C(=O)Nc1ccc2c(c1)OCO2 | inactive |
| COc1ccc(NC(=O)Nc2ccc3c(c2)CC(=O)N([C@@H](C)CO)C[C@H](C)[C@@H](CN(C)CC2CCCCC2)O3)cc1 | inactive |
| Cc1ccc(S(=O)(=O)Nc2ccc3c(c2)C(=O)N([C@@H](C)CO)C[C@H](C)[C@H](CN(C)C(=O)Nc2cccc4ccccc24)OCCCC[C@@H](C)O3)cc1 | inactive |
| Cc1noc(C)c1S(=O)(=O)Nc1cccc2c1O[C@H](CN(C)C(=O)Nc1ccccc1)[C@H](C)CN([C@H](C)CO)C2=O | inactive |
| CC(C)[C@@H](CO)N1C(=O)[C@]2(C)[C@H]3C(=O)OCCC/C=C\[C@H]3O[C@]23C=CCN(c2ccc(Cl)cc2)C(=O)[C@@H]13 | inactive |
| O=C(C[C@@H]1C=C[C@H](NC(=O)C2CC2)[C@@H](CO)O1)NCCCN1CCOCC1 | inactive |
| C[C@H]1CN([C@@H](C)CO)C(=O)Cc2cc(NC(=O)C3CCCCC3)ccc2O[C@H]1CN(C)Cc1ccc(C(=O)Nc2ccccc2N)cc1 | inactive |
| COCC(=O)Nc1ccc2c(c1)C(=O)N(C)[C@H]1CC[C@H](CC(=O)N3CCc4ccccc4C3)O[C@H]1CO2 | active |
| Cc1noc(C)c1C(=O)OCC(=O)NC1CC1 | inactive |
| C=C/C=C/[C@@H]1C(=C)CN2[C@H]1[C@H](Cc1ccccc1)OC(=O)[C@@H]2Cc1ccc(-n2cc(COc3ccccc3/C=C(C)/C=C/C(=O)NO)nn2)cc1 | inactive |
| CCCNC(=O)[C@@]1(c2ccc([N+](=O)[O-])cc2)CC(=O)N(CC23CC4CC(CC(C4)C2)C3)[C@@H]1c1ccc(CO)cc1I | inactive |
| C[C@@H]1CN([C@H](C)CO)C(=O)Cc2cc(NC(=O)Nc3ccc(C(F)(F)F)cc3)ccc2O[C@H]1CN(C)Cc1ccc(Oc2ccccc2)cc1 | inactive |
| C[C@@H]1CCCCO[C@H](CN(C)Cc2ccc(C(F)(F)F)cc2)[C@@H](C)CN([C@H](C)CO)C(=O)c2cc(NC(=O)Cc3ccccc3)ccc2O1 | inactive |
| C[C@@H]1CN([C@@H](C)CO)C(=O)Cc2cc(NC(=O)CCC(F)(F)F)ccc2O[C@@H]1CN(C)Cc1ccc(Oc2ccccc2)cc1 | active |
| C[C@@H]1CN([C@H](C)CO)C(=O)c2cccc(NC(=O)c3cnccn3)c2O[C@H]1CN(C)S(C)(=O)=O | inactive |
| C[C@@H]1CN([C@H](C)CO)C(=O)c2cc(NS(=O)(=O)c3ccc(Cl)cc3)ccc2O[C@H]1CN(C)Cc1ccc(-c2ccccc2)cc1 | inactive |

| Structure (SMILES) | cytotoxicity call |
| --- | --- |
| C[C@H](CO)N1C[C@H](C)[C@H](CN(C)C(=O)Nc2ccc(C(F)(F)F)cc2)OCCCC[C@H](C)Oc2ccc(NC(=O)Nc3ccccc3)cc2C1=O | inactive |
| C[C@@H]1CN([C@@H](C)CO)C(=O)Cc2cc(NC(=O)Nc3cccc4ccccc34)ccc2O[C@H]1CN(C)C(=O)Nc1ccc2c(c1)OCO2 | inactive |
| C[C@H](CO)N1C[C@H](C)[C@H](CN(C)C(=O)CN(C)C)Oc2cc(C#Cc3ccccc3)ccc2S1(=O)=O | inactive |
| Cc1noc(C)c1S(=O)(=O)N(C)C[C@@H]1Oc2ccc(NC(=O)Nc3ccccc3)cc2CC(=O)N([C@@H](C)CO)C[C@H]1C | inactive |
| C[C@H]1CCCCO[C@H](CN(C)S(=O)(=O)c2ccc(F)cc2)[C@@H](C)CN([C@@H](C)CO)C(=O)c2cc(NC(=O)c3ccccc3)ccc2O1 | active |
| Cc1ccc(S(=O)(=O)Nc2ccc3c(c2)CC(=O)N([C@H](C)CO)C[C@H](C)[C@@H](CN(C)S(=O)(=O)c2ccccc2)O3)cc1 | inactive |
| C[C@H](CO)N1C[C@H](C)[C@H](CN(C)Cc2ccc(C(F)(F)F)cc2)Oc2ccc(NC(=O)Nc3cccc4ccccc34)cc2C1=O | active |
| C[C@@H]1CN([C@@H](C)CO)C(=O)Cc2cc(NC(=O)CCC(F)(F)F)ccc2O[C@@H]1CN(C)Cc1ccc(-c2ccccc2)cc1 | inactive |
| C[C@H]1CCCCO[C@@H](CN(C)Cc2ccncc2)[C@@H](C)CN([C@@H](C)CO)C(=O)c2cc(NC(=O)Cc3ccccc3)ccc2O1 | inactive |
| COC(=O)[C@@H](N)c1cccc(OC)c1 | inactive |
| COc1ccc(NC(=O)N(C)C[C@H]2OCCCC[C@H](C)Oc3ccc(NC(=O)NC(C)C)cc3C(=O)N([C@@H](C)CO)C[C@@H]2C)cc1 | inactive |
| O=C(C[C@@H]1CC=CCC[C@@H](Cc2ccc(F)cc2)C(=O)OC[C@H](Cc2c[nH]c3ccccc23)NC1=O)N[C@@H](CO)Cc1ccccc1 | active |
| CC(=O)NCCCC[C@@H]1NC(=O)[C@@H]2C[C@H](C(=O)NCCCCCCNC(=O)CS)[C@H](c3ccc(O)cc3)N2C1=O | inactive |
| C[C@@H]1CN([C@H](C)CO)C(=O)c2cc(NC(=O)C3CCCCC3)ccc2O[C@H]1CN(C)C(=O)Nc1cccc2ccccc12 | inactive |
| COc1ccc(-c2oc3cc(O[C@H]4O[C@H](CO)[C@@H](O)[C@H](O)[C@H]4O)c(OC)c(O)c3c(=O)c2OC)cc1O | inactive |
| CCc1nn(C)c2c(=O)c(=O)c2n(C)[nH]1 | inactive |
| C[C@@H]1CCCCO[C@H](CN(C)S(=O)(=O)c2cccs2)[C@H](C)CN([C@H](C)CO)C(=O)c2cc(NC(=O)NC3CCCCC3)ccc2O1 | inactive |
| COc1ccc(S(=O)(=O)N(C)C[C@@H]2OCc3cnnn3CCCC(=O)N([C@H](C)CO)C[C@H]2C)cc1 | inactive |
| O=C(C[C@@H]1C[C@@H]2c3cc(NC(=O)NC4CCCC4)ccc3O[C@@H]2[C@@H](CO)O1)NCc1ccc2c(c1)OCO2 | inactive |
| C[C@@H]1CN([C@H](C)CO)C(=O)Cc2cc(NC(=O)Nc3ccccc3)ccc2O[C@@H]1CN(C)Cc1ccc(Oc2ccccc2)cc1 | active |
| CC(C)Cc1nc2ccccc2[nH]1 | inactive |
| C[C@H]1CCCCO[C@H](CN(C)C(=O)Nc2ccc(C(F)(F)F)cc2)[C@@H](C)CN([C@@H](C)CO)C(=O)c2cc(NC(=O)c3ccccc3)ccc2O1 | inactive |
